40 compounds from PubChem BioAssay (Tox21) can be followed below.

Results filed as inconclusive are left out. The source made the active and inactive calls. Calls follow the shape of the full dose curve.

Peroxisome proliferator-activated receptor gamma (Homo sapiens), sequence (P37231 whole entry, looked up): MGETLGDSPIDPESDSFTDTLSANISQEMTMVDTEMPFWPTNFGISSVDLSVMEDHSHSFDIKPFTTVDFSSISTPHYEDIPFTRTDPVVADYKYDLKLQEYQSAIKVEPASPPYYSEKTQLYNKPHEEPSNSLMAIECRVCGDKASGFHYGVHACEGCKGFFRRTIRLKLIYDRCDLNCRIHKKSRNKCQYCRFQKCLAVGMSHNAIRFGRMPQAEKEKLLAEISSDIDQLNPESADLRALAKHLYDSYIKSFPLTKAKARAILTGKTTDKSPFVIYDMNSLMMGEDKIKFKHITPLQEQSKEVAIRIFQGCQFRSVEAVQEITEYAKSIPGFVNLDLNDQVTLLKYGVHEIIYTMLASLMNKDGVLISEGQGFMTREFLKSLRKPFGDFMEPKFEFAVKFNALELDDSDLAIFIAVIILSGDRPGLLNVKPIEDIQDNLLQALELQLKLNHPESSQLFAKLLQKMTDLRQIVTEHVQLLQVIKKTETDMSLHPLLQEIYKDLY

The target in this assay is Peroxisome proliferator-activated receptor gamma (Homo sapiens) (UniProt P37231). Briefly: qHTS assay to identify small molecule antagonists of the peroxisome proliferator-activated receptor gamma (PPARg) signaling pathway (AID 743191). Also: nearly all actives have a fitted effect of over 30% in size. To be noted: HEK293H PPARg-UAS-bla, beta-lactamase ratio, antagonist, 17 h; series mostly up to 62.6 µM. An excerpt:
U.S. Tox21 Program National Center for Advancing Translational Sciences [NCATS] NIH Chemical Genomics Center [NCGC] U.S. Environmental Protection Agency [EPA] National Institutes of Environmental Health Sciences [NIEHS] National Toxicology Program [NTP] U.S. Food and Drug Administration [FDA] Tox21 Assay Overview: The peroxisome proliferator-activated receptors (PPARs) are lipid-activated transcription factors of the nuclear receptor superfamily with three distinct subtypes namely PPAR alpha, PPAR delta (also called PPAR beta) and PPAR gamma (PPARg). All these subtypes heterodimerize with Retinoid X receptor (RXR) and these heterodimers regulate transcription of various genes. PPAR-gamma receptor (glitazone receptor) is involved in the regulation of glucose and lipid metabolism. To identify the compounds that inhibit PPAR-gamma signaling, GeneBLAzer PPAR gamma UAS-bla HEK293H cell line (Invitrogen, Carlsbad, CA, USA) containing a beta-lactamase reporter gene under control of an Upstream Activator Sequence (UAS) was used to screen the Tox21 compound library.
Tox21 Assay Protocol Summary: PPARg-bla cells were dispensed at 3000 cells/6uL/well in 1536-well black wall/clear bottom plates using a Multidrop Combi (Thermo Fisher Scientific, Waltham, MA) dispenser. After the assay plates were incubated at 37C and 5% CO2 for 5 h, 23 nL of compounds dissolved in DMSO, positive controls or DMSO only was transferred to the assay plate by a Pintool station (Kalypsys, San Diego, CA). The assay plates were incubated at 37C for 17 h. After 1 uL of LiveBLAzerTM B/G FRET substrate was added using a Bioraptr Flying Reagent Dispenser (FRD) workstation (Beckman Coulter, Indianapolis, IN, USA), the plates were incubated at room temperature for 1 h, and fluorescence intensity was measured by an Envision plate reader (PerkinElmer, Shelton, CT).
Turning to `CC(=O)O[Si](C)(OC(C)=O)OC(C)=O`, the outcome was inactive.

Regarding `CCCCOC(=O)C(C)O` (stereo not given), the result was inactive. Take `CCCCC1CCC(O)CC1` (stereo not given): the outcome was inactive. Then `CC(C)c1ccc(C=O)cc1`, with “inactive”; and `COC(=O)/C=C\C(=O)O`, with “inactive”; and `CN(C)CCCO[C@@H]1[C@H]2OC(C)(C)O[C@H]2O[C@@H]1C(O)CO` (stereo not given in full), with “inactive”.

Consider `Nc1nnnn1-c1ccccc1`, for which the outcome was inactive. Then `COC(=O)c1cccc(Cl)c1`, with “inactive”. In the case of `CCN1CCCC1CN` (stereo not given), the result was inactive. Then `O=C1CCC(=O)N1Cl`, with “inactive”; and `Cc1ccc(C)c([N+](=O)[O-])c1`, with “inactive”. As to `CC(=O)c1cc(C)oc1C`, the outcome was inactive. Then `COc1nc(N)nc2nc[nH]c12`, with “inactive”. `C=CCCCCCCCC`: the outcome was inactive. Under `CC(C)OC(=O)OCOP(=O)(CO[C@H](C)Cn1cnc2c(N)ncnc21)OCOC(=O)OC(C)C` stands “inactive”. Under `COCCc1ccccn1` stands “inactive”; under `Cc1ncc([N+](=O)[O-])n1CC(C)O` (stereo not given), “inactive”.

Regarding `CCCCCCCCCCCCCBr`, the outcome was inactive.

Consider `Cc1c(Cl)cccc1Cl`, for which the result was inactive. Then `Cc1c(N)cccc1Cl`, with “inactive”. On to `CNCCS(=O)(=O)O`, for which the outcome was inactive. Regarding `COc1c2occc2c(OC)c2c(=O)cc(C)oc12`, the result was inactive.

For `CCCCOCC(C)O` (stereo not given), the outcome was inactive. For `CC(Oc1cc(Cl)ccc1Cl)C(=O)O` (stereo not given), the outcome was inactive. As for `ONc1ccccc1`, the result was inactive. Under `CC(O)COC(C)(C)C` (stereo not given) stands “inactive”; under `CCC(C)C(C)=O` (stereo not given), “inactive”. Then `COP(=O)(O)OP(=O)(O)OC`, with “inactive”; and `Cc1c(C(=O)c2c[nH]n(C)c2=O)ccc(S(C)(=O)=O)c1C1=NOCC1`, with “inactive”. Under `O=C(O)c1cc2ccccc2nc1C(=O)O` stands “inactive”; under `CC(=O)O[C@@H]1CC2CCC1(C)C2(C)C` (stereo not given in full), “inactive”. `CC/C=C\CCOC(=O)c1ccccc1O`: the result was inactive. Take `CC1=NN(c2ccc(S(=O)(=O)O)cc2)C(=O)C1`: the outcome was inactive.

`C=CCCCC`: the outcome was inactive.

For `C=CCSSCCC`, the result was inactive. Then `O=C(CN1CCNCC1)NC1CCCCC1`, with “inactive”; and `CCCc1ccc(O)cc1`, with “inactive”; and `CCCCCCCCCCOC(C)=O`, with “inactive”. Regarding `OC[C@@H](O)C(O)[C@@H](O)CO` (stereo not given in full), the outcome was inactive.

Take `C=CC(=O)OCC1CCCO1` (stereo not given): the result was inactive.
